Test results as given in PubChem BioAssay (NCATS).
Results filed as inconclusive are left out. Where a call stands in place of a potency, no number is given. Active and inactive are the calls of the source. Calls follow the shape of the dose curve; as a rule, active = well fitted cell-killing curve with a large enough effect; inconclusive = small, poorly fitted or top-dose-only effect, or effect the other way; inactive = no such curve, though single readings can be large or run the other way.
Potency is read from the fitted curve at half-maximal effect.

Experiment: qHTS of pediatric cancer cell lines to identify multiple opportunities for drug repurposing: Confirmatory screen for Rh30 cells (AID 1347126); also: nearly all actives have a fitted effect of over 55% in size
Conditions: Rh30 rhabdomyosarcoma cell viability; series mostly up to 45.9 µM
Source text: Drug repurposing or repositioning has been offered as a strategy for drug development in oncology programs. This approach has special potential for childhood cancers and other rare or orphan diseases, where the expected return on new drug development has been a disincentive to pharmaceuticals.
In this project we exploit the poly-pharmacology of drugs to discover new indications via phenotypic screening of a panel of 19 well-characterized cell lines derived from solid tumors seen in children and adolescents. The goal is to identify approved drugs with previously unrecognized anticancer properties that has the potential to reveal new mechanisms and biological processes involved in carcinogenesis or drug resistance. We employed a titration-based paradigm (quantitative high-throughput screening or qHTS), where all compounds were tested at multiple concentrations for their effect on cell viability. Concentration-response curves (CRCs) were derived directly from the primary screen, and both potency and efficacy values were used to identify compounds with robust bioactivity profiles. We screened the NIH Chemical Genomics Center (NCGC) Pharmaceutical Collection (NPC) and Mechanism Interrogation Plate (MIPE) small molecule collections of approved and investigational compounds against these cell lines; and measured metabolically active cells after 48 hours of compound treatment as a proxy for cell viability.
Assay Submitter: Nathalia J. Martinez, National Center for Advancing Translational Sciences, National Institutes of Health, Rockville, MD, USA; email: natalia.martinez@nih.gov
[1] Shen, M et al. Quantitative high-throughput phenotypic screening of pediatric cancer cell lines identifies multiple opportunities for drug repurposing. Oncotarget 2017 Dec 19;9(4):4758-4772. PMID 29435139.
The cells were obtained from University of North Carolina (UNC), Pediatric Preclinical Testing Program (PPT), and Coriell Institute (CI).
qHTS cell viability assay:
Cells were assayed in growth media at a density of 500-1,000 cells/well. Five microliters of cells were dispensed into 1,536-well, white, solid-bottom, TC-treated plates (Greiner Bio One) using a multidrop dispenser and incubated at 37 degrees C, 5% CO2, under a humidified atmosphere for 5 hours. Twenty-three nanoliters of compounds and controls (neutral control DMSO or positive control bortezomib at final concentration of 2.3 µM) were subsequently transferred by Kalypsys pintool. For primary screens, the MIPE collection was tested at 11-point dilutions (final concentrations range from 0.78 nM to 46 µM) and the NPC collection at 8-point dilutions (final concentrations range from 0.59 nM to 46 µM). Compounds tested in follow-up screens were assayed at 11-point dilutions. Cells were incubated for 48 hours, followed by addition of 3 µL of CellTiter-Glo (Promega). After a 15 min incubation at room temperature, samples were analyzed for luminescence intensity using a ViewLux High-throughput CCD imager equipped with clear filters.
In the case of `Nc1nc2ccc(OC(F)(F)F)cc2s1`, the Potency is reported as “inactive”. In the case of `COc1cc(Nc2ncc3c(n2)-c2ccc(Cl)cc2C(c2c(F)cccc2OC)=NC3)ccc1C(=O)O`, the Potency is reported as “inactive”. In the case of `O=C(c1cc(Cc2n[nH]c(=O)c3ccccc23)ccc1F)N1CCN(C(=O)C2CC2)CC1`, the Potency is reported as “inactive”. With `COc1ccc(-c2ccc3c(N4CCOC[C@H]4C)nc(N4CCOC[C@H]4C)nc3n2)cc1CO` the Potency was 185 nM (active). With `CCN(CC)CCCC(C)Nc1ccnc2cc(Cl)ccc12` (centres undefined) the Potency was “inactive”. With `COc1ccc(-c2ccc3c(N4CCOCC4)nc(N4C[C@@H](C)O[C@@H](C)C4)nc3n2)cc1CO` the Potency was 657 nM (active). With `CC(C=CC1=C(C)CCCC1(C)C)=CC=CC(C)=CC(=O)O` the Potency was “inactive”. In the case of `COc1cccc2cc(-c3nc(C4CCC(C(=O)O)CC4)n4ncnc(N)c34)[nH]c12` (centres undefined), the Potency is reported as 10400 nM (active). With `COc1cc2nccc(Oc3ccc(NC(=O)NC4CC4)c(Cl)c3)c2cc1C(N)=O` the Potency was “inactive”. With `O=C(NOC[C@H](O)CO)c1ccc(F)c(F)c1Nc1ccc(I)cc1F` the Potency was “inactive”. For `COc1ccc(-c2oc3cc(OC)ccc3c2C(=O)c2ccc(C#N)cc2)cc1`, the Potency was “inactive”. For `Cc1oncc1C(=O)Nc1ccc(C(F)(F)F)cc1`, the Potency was “inactive”. With `O=NN(CCCl)C(=O)NCCCl` the Potency was “inactive”. For `CCC(C)n1ncn(-c2ccc(N3CCN(c4ccc(OC[C@H]5CO[C@](Cn6cncn6)(c6ccc(Cl)cc6Cl)O5)cc4)CC3)cc2)c1=O` (some centres undefined), the Potency was “inactive”. In the case of `Cn1cnc2c(F)c(Nc3ccc(Br)cc3Cl)c(C(=O)NOCCO)cc21`, the Potency is reported as “inactive”. In the case of `Cc1c(CN2CCN(C(=O)C(C)C)CC2)sc2c(N3CCOCC3)nc(-c3cnc(N)nc3)nc12`, the Potency is reported as 928 nM (active). For `C[C@]1(c2nc3c(C(N)=O)cccc3[nH]2)CCCN1`, the Potency was “inactive”. For `COCC(=O)NCC=Cc1ccc2ncnc(Nc3ccc(Oc4ccc(C)nc4)c(C)c3)c2c1`, the Potency was 2930 nM (active). In the case of `CS(=O)(=O)c1ccc(C(=O)Nc2ccc(Cl)c(-c3ccccn3)c2)c(Cl)c1`, the Potency is reported as “inactive”. For `NCCCC(N)(C(=O)O)C(F)F` (centres undefined), the Potency was “inactive”. For `CCC(C)(C)C(=O)O[C@H]1C[C@@H](C)C=C2C=C[C@H](C)[C@H](CC[C@@H]3C[C@@H](O)CC(=O)O3)[C@H]21`, the Potency was 16500 nM (active). For `Cc1c(C)c2c(c(C)c1O)CCC(C)(COc1ccc(CC3SC(=O)NC3=O)cc1)O2` (centres undefined), the Potency was “inactive”. In the case of `CO[C@@H]1[C@H](N(C)C(=O)c2ccccc2)C[C@H]2O[C@]1(C)n1c3ccccc3c3c4c(c5c6ccccc6n2c5c31)C(=O)NC4`, the Potency is reported as “inactive”. For `Nc1nc2c(ncn2COCCO)c(=O)[nH]1`, the Potency was “inactive”. With `Nc1nc2[nH]cc(CCc3ccc(C(=O)N[C@@H](CCC(=O)O)C(=O)O)cc3)c2c(=O)[nH]1` the Potency was “inactive”. In the case of `OC(CN1CCC(Cc2ccc(F)cc2)CC1)c1ccc(Cl)cc1` (centres undefined), the Potency is reported as “inactive”. With `CNCc1ccc(-c2[nH]c3cc(F)cc4c3c2CCNC4=O)cc1` the Potency was “inactive”. For `CCOc1ccn(-c2ccc(F)cc2)c(=O)c1C(=O)Nc1ccc(Oc2ccnc(N)c2Cl)c(F)c1`, the Potency was “inactive”. With `Cc1cn[nH]c1` the Potency was “inactive”.
